Potency data for 32 compounds are collected here from PubChem BioAssay (NCATS).

Inconclusive results are not listed. A call without a number means that no potency is given here. Activity calls are given as the source filed them. Calls follow the shape of the full dose curve. Numbered stars: 1 amine (or outer) side, 2 acyl side, 3 side chain; on linkers, the order of the positions; unused ones are H or OH. Bridge positions count the residues as written; N and C are the ends. Square brackets hold non-standard residues; d marks the D form. Peptide text beside a SMILES is read from it. I, II: the chains in the order shown. Actinocin(9to1) = Cc1c2oc3c(C)ccc(C(=O)[*:1])c3nc-2c(C(=O)[*:2])c(N)c1=O; NMeV = CN[C@H](C(=O)O)C(C)C; Sar = CNCC(=O)O
Potency is read from the fitted curve at half-maximal effect.

The target in the assay is Nucleoprotein (Lymphocytic choriomeningitis virus (strain Armstrong)) (UniProt P09992). The experiment in a line: qHTS for Inhibitors of the Functional Ribonucleoprotein Complex (vRNP) of Lymphocytic Choriomeningitis Arenaviruses (LCMV): LCMV Primary Screen - GLuc reporter signal (AID 1347086). Also: nearly all actives have a fitted effect of over 70% in size. To be noted: LCMV minigenome vRNP cell assay, Gaussia luciferase reporter; series mostly up to 57.5 µM. On the technique in general: In qHTS, concentration-response curves come from the screen itself.
Sequence of Nucleoprotein (Lymphocytic choriomeningitis virus (strain Armstrong)) (P09992 whole entry, looked up): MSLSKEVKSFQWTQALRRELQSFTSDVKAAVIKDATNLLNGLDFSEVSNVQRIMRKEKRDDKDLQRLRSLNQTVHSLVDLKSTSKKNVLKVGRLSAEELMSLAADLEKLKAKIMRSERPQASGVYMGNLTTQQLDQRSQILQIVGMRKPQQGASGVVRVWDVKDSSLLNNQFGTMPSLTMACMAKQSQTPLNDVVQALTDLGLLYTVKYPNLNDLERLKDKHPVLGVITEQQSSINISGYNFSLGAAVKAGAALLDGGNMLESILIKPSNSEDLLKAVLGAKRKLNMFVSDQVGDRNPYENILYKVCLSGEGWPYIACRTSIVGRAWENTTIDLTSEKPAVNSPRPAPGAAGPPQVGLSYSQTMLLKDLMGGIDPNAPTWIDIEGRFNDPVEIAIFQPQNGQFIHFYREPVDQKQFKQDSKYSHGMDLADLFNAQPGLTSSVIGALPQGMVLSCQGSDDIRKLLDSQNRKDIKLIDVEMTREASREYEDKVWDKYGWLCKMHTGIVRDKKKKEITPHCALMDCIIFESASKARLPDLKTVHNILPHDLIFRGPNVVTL
As for `COC(=O)C(c1ccccc1Cl)N1CCc2sccc2C1` (configuration not stated), the Potency entry was “inactive”. Turning to `CC/C=C(\C(=O)N[C@@H]1C(=O)N2C(C(=O)OCOC(=O)C(C)(C)C)=C(COC(N)=O)CS[C@H]12)c1csc(N)n1`, the Potency entry is “inactive”. As for `CN(CCOc1ccc(NS(C)(=O)=O)cc1)CCc1ccc(NS(C)(=O)=O)cc1`, the Potency result was “inactive”. `CC1(CN2CCC(n3c(=O)[nH]c4ccccc43)CC2)OCc2ccccc2-n2cccc21` (configuration not stated): the Potency result was “inactive”. Consider `C#Cc1cccc(Nc2ncnc3cc(OCCOC)c(OCCOC)cc23)c1`, for which the Potency result was “inactive”. The same measure for `CC1(C)S[C@@H]2[C@H](NC(=O)[C@H](N)c3ccccc3)C(=O)N2[C@H]1C(=O)O`: “inactive”. Take `C[C@]12CC[C@H]3[C@@H](CCC4=CC(=O)CC[C@@H]43)[C@@H]1CC[C@@H]2OC(=O)CCc1ccccc1`: the Potency result was “inactive”. With `CN1C(=S)CN=C(c2ccccc2)c2cc(Cl)ccc21`, the Potency result was “inactive”.

Take `C=C1C[C@@H]2[C@H](CC[C@]3(C)C(=O)CC[C@@H]23)[C@@]2(C)C=CC(=O)C=C12`: the Potency result is “inactive”.

As for `CN1CCN(C2=Nc3cc(Cl)ccc3Nc3ccccc32)CC1`, the Potency result was “inactive”. As to `CCOc1ccc2ccccc2c1C(=O)N[C@@H]1C(=O)N2[C@@H]1SC(C)(C)[C@@H]2C(=O)O`, the Potency result is “inactive”. The same measure for `Clc1ccc(COC(Cn2ccnc2)c2ccc(Cl)cc2Cl)cc1` (configuration not stated): “inactive”; for `COc1ccc(OC)c(C(O)CNC(=O)CN)c1` (configuration not stated): “inactive”. Consider `CCCCOCCOCCOCc1cc2c(cc1CCC)OCO2`, for which the Potency result is “inactive”.

Turning to `CCc1nc(N)nc(N)c1-c1ccc(Cl)cc1`, the Potency result was “inactive”. With `Cc1ccc(-c2nc3ccc(C)cn3c2CC(=O)N(C)C)cc1`, the Potency entry was “inactive”.

With `c1cnc2cc3c(cc2n1)C1CNCC3C1`, the Potency result is “inactive”. The same measure for `CN(C)CC/C=C1\c2ccccc2COc2ccccc21`: “inactive”; for `CC(=O)CCCCn1c(=O)c2c(ncn2C)n(C)c1=O`: “inactive”.

For `CN1C[C@H]2c3ccccc3Oc3ccc(Cl)cc3[C@@H]2C1`, the Potency entry is “inactive”. `CNS(=O)(=O)Cc1ccc2[nH]cc(CCN(C)C)c2c1`: the Potency entry was “inactive”. In the case of `Cc1c2oc3c(C)ccc(C(=O)N[C@@H]4C(=O)N[C@H](C(C)C)C(=O)N5CCC[C@H]5C(=O)N(C)CC(=O)N(C)[C@@H](C(C)C)C(=O)O[C@@H]4C)c3nc-2c(C(=O)N[C@@H]2C(=O)N[C@H](C(C)C)C(=O)N3CCC[C@H]3C(=O)N(C)CC(=O)N(C)[C@@H](C(C)C)C(=O)O[C@@H]2C)c(N)c1=O` (I: T[dV]P[Sar][NMeV] / II: T[dV]P[Sar][NMeV]; ester I:1-I:C, II:1-II:C; linker I:N-II:N via Actinocin(9to1)), the Potency result is “inactive”.

As to `CC1OC(C)OC(C)O1` (configuration not stated), the Potency result was “inactive”. `CC(=O)O[C@]1(C(C)=O)CC[C@H]2[C@@H]3C=C(Cl)C4=CC(=O)[C@@H]5C[C@@H]5[C@]4(C)[C@H]3CC[C@@]21C`: the Potency entry is “inactive”.

For `Clc1ccc(CCC(Cn2ccnc2)Sc2c(Cl)cccc2Cl)cc1` (configuration not stated), the Potency entry was “inactive”.

Consider `CC(C)C[C@H](NC(=O)[C@H](CCc1ccccc1)NC(=O)CN1CCOCC1)C(=O)N[C@@H](Cc1ccccc1)C(=O)N[C@@H](CC(C)C)C(=O)[C@@]1(C)CO1`, for which the Potency was 385 nM (active).

Consider `CCN(CC)C(=O)N[C@@H]1C=C2c3cccc4[nH]cc(c34)C[C@@H]2N(C)C1`, for which the Potency result was “inactive”.

For `CC(C)(C)NC(=O)[C@H]1CC[C@H]2[C@@H]3CC[C@H]4NC(=O)C=C[C@]4(C)[C@H]3CC[C@]12C`, the Potency entry was “inactive”.

As for `Cn1cnc([N+](=O)[O-])c1Sc1ncnc2nc[nH]c12`, the Potency result was “inactive”. For `CC[C@H](C)C(=O)O[C@H]1C[C@@H](C)C=C2C=C[C@H](C)[C@H](CC[C@@H]3C[C@@H](O)CC(=O)O3)[C@H]21`, the Potency result is “inactive”. Turning to `CNCC[C@@H](Oc1ccccc1C)c1ccccc1`, the Potency result is “inactive”.

As to `CC(C)c1c(C(=O)Nc2ccccc2)c(-c2ccccc2)c(-c2ccc(F)cc2)n1CC[C@@H](O)C[C@@H](O)CC(=O)O`, the Potency entry is “inactive”.
